{"source": "PubChem BioAssay (NCATS)", "note": "Activity calls are given as the source filed them. A call without a number means that no potency is given here. Calls come from the whole dose curve; as a rule, active = well fitted activation curve with a large enough effect; inconclusive = small, poorly fitted or top-dose-only effect; inactive = flat fitted curve, though single readings scatter. Potency is the fitted concentration of half-maximal effect.", "data": [{"test": "Cellular Toxicity (caspase-3) SHSY5Y (AID 657)", "conditions": "SH-SY5Y caspase-3 activation; series mostly up to 91.7 µM", "description": "NIH Chemical Genomics Center [NCGC]\nNIH Molecular Libraries Screening Centers Network [MLSCN]\nNational Institutes of Environmental Health Sciences [NIEHS]\nNational Toxicology Program [NTP]\nWe have developed a 1536-well cell-based assay for quantitative high throughput screening (qHTS) against a number of cell lines to determine in vitro caspase 3/7 activity of small molecules. This particular assay uses the SH-SY5Y cell line which is derived from human neuroblastoma.\nNCGC Assay Protocol Summary:\nThe Caspase-Glo 3/7 assay (Promega) is a homogeneous method to measure caspase-3 and caspase-7 activities in cultured cells. The quantitation of caspase 3/7 activity is based on the cleavage of a peptide-aminoluciferin substrate. After caspase cleaves the substrate the free aminoluciferin is liberated and serves as the substrate of luciferase, which generates the light. The luminescent signal is proportional to the amount of caspase 3/7 activity present.\nUsing the Caspase-Glo 3/7 assay, the amount of caspase 3/7 activity was measured in the SH-SY5Y cell line with complete culture medium following compound treatment for 16 hours. The assay was performed in opaque white 1536-well plates. In the screen, staurosporine and doxorubicin were used as positive controls. Library compounds were measured for their ability to cause the activation of caspase 3/7 in the cell line, as reflected by an increase in luminescence signal, in a concentration-dependent manner. Data were normalized to the controls for basal activity (DMSO only) and 100% stimulation (10 uM staurosporine). AC50 values were determined from concentration-response data modeled with the standard Hill equation.\nqHTS protocol for caspase 3/7 assay in SH-SY5Y cells\n[Step] [Parameter] [Value] [Description]\n1. Reagent; 5 uL; 1500 SH-SY5Y cells/well\n2. Time; 5 hr; 37 °C incubation\n4. Controls; 23 nL; doxorubicin 7 pM to 100 uM & staurosporine 1.4 pM to 20 uM\n5. Time; 16 hr; 37 °C incubation\n6. Reagent; 5 uL; Caspase-Glo 3/7 reagent\n7. Time; 1 hr; Room Temperature\n8. Detection; Luminescence; Viewlux plate reader\nKeywords: caspase 3/7, apoptosis, SH-SY5Y cell line, luminescence, NTPHTS, NTPHTS_NCGC, NIEHS, EPA, DSSTox, MLSMR, MLSCN, NIH Roadmap, qHTS, NCGC", "values": [{"smiles": "NCCN", "Potency": "inactive"}, {"smiles": "OCc1ccccc1", "Potency": "inactive"}, {"smiles": "CO/N=C(/C(=O)N[C@@H]1C(=O)N2C(C(=O)O)=C(COC(N)=O)CS[C@H]12)c1ccco1", "Potency": "inactive"}, {"smiles": "CC[C@H]1OC(=O)[C@H](C)[C@@H](O[C@H]2C[C@@](C)(OC)[C@@H](O)[C@H](C)O2)[C@H](C)[C@@H](O[C@@H]2O[C@H](C)C[C@H](N(C)C)[C@H]2O)[C@](C)(O)C[C@@H](C)CN(C)[C@H](C)[C@@H](O)[C@]1(C)O", "Potency": "inactive"}, {"smiles": "COC(=O)c1ccccc1O", "Potency": "inactive"}, {"smiles": "Nc1nccs1", "Potency": "inactive"}, {"smiles": "O=P(O)(O)O", "Potency": "inactive"}, {"smiles": "CCCCC", "Potency": "inactive"}, {"smiles": "O=c1n(CC2CO2)c(=O)n(CC2CO2)c(=O)n1CC1CO1", "note": "(configuration not stated)", "Potency": "12.6 µM (active)"}, {"smiles": "Oc1ccc(/C=C/c2cc(O)cc(O)c2)cc1", "Potency": "inactive"}, {"smiles": "CC/C=C\\C/C=C\\C/C=C\\CCCCCCCC(=O)O", "Potency": "inactive"}, {"smiles": "CC1=CC(=O)NS(=O)(=O)O1", "Potency": "inactive"}, {"smiles": "C/C=C/C=C/C(=O)O", "Potency": "inactive"}, {"smiles": "[O-][N+](=Nc1ccccc1)c1ccccc1", "Potency": "inactive"}, {"smiles": "Cc1ncc[nH]1", "Potency": "inactive"}, {"smiles": "CC(C)(C)CC(C)(C)c1ccc(OCCO)cc1", "Potency": "inactive"}, {"smiles": "CCCCO", "Potency": "inactive"}, {"smiles": "ClC(Cl)Cl", "Potency": "inactive"}, {"smiles": "C[C@H](CCC(=O)O)[C@H]1CC[C@H]2[C@@H]3CC[C@@H]4C[C@H](O)CC[C@]4(C)[C@H]3C[C@H](O)[C@]12C", "Potency": "inactive"}, {"smiles": "C[C@H]1O[C@@H](O[C@H]2[C@@H](O)C[C@H](O[C@H]3[C@@H](O)C[C@H](O[C@H]4CC[C@@]5(C)[C@H](CC[C@@H]6[C@@H]5C[C@@H](O)[C@]5(C)[C@@H](C7=CC(=O)OC7)CC[C@]65O)C4)O[C@@H]3C)O[C@@H]2C)C[C@H](O)[C@@H]1O", "Potency": "inactive"}, {"smiles": "OC[C@H]1O[C@@H]2O[C@H]3[C@H](O)[C@@H](O)[C@@H](O[C@H]4[C@H](O)[C@@H](O)[C@@H](O[C@H]5[C@H](O)[C@@H](O)[C@@H](O[C@H]6[C@H](O)[C@@H](O)[C@@H](O[C@H]7[C@H](O)[C@@H](O)[C@@H](O[C@H]1[C@H](O)[C@H]2O)O[C@@H]7CO)O[C@@H]6CO)O[C@@H]5CO)O[C@@H]4CO)O[C@@H]3CO", "Potency": "inactive"}, {"smiles": "C=C1C(CCl)(CCl)C2(Cl)C(Cl)C(Cl)C1(Cl)C2(Cl)Cl", "note": "(configuration not stated)", "Potency": "39.8 µM (active)"}, {"smiles": "CCOC(C)OCC", "Potency": "inactive"}, {"smiles": "NC(N)=O", "Potency": "inactive"}, {"smiles": "CC1=CCC2CC1C2(C)C", "note": "(configuration not stated)", "Potency": "inactive"}, {"smiles": "Cc1ccc(S(=O)(=O)O)cc1C", "Potency": "inactive"}, {"smiles": "Oc1cccc(O)c1O", "Potency": "inactive"}, {"smiles": "c1ccc2ccccc2c1", "Potency": "inactive"}, {"smiles": "Nc1ccc(N=Nc2ccccc2)c(N)n1", "Potency": "inactive"}, {"smiles": "O.O.O.O.O.O.O.O=S(=O)([O-])[O-].[Co+2]", "Potency": "inactive"}, {"smiles": "CC(C)O", "Potency": "inactive"}, {"smiles": "CO", "Potency": "inactive"}, {"smiles": "OCl", "Potency": "inactive"}, {"smiles": "C[C@H](CCC(=O)O)[C@H]1CC[C@H]2[C@@H]3[C@H](O)C[C@@H]4C[C@H](O)CC[C@]4(C)[C@H]3C[C@H](O)[C@]12C", "Potency": "inactive"}, {"smiles": "OB(O)O", "Potency": "inactive"}, {"smiles": "Nc1ncnc2c1ncn2[C@H]1CC[C@@H](CO)O1", "Potency": "inactive"}, {"smiles": "OCC(O)CO", "Potency": "inactive"}]}]}
